# The entries come from a sample that favours the strongest signals as a whole.
# Experiments:
# Test in all cases: glycan array binding signal (z-score within array); higher = stronger binding
# Settings in all cases: glycan notation: IUPAC condensed, linker removed
# [1] = target: Fuc(a1-2)Gal(b1-3)GalNAc(a1-3)[Fuc(a1-2)]Gal(b1-4)Glc
# Outline: (§1)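 The Consortium for Functional Glycomics database supplied 3228 glycan arrays, of which those lacking an available protein sequence were dropped. The binding signal, a within-array Z-score, was averaged across arrays of the same protein sequence and across linkers. Negative scores can be read as non-binding.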
# [2] = target: Fuc(a1-2)Gal(b1-3)GlcNAc(b1-3)Gal(b1-4)Glc
# Outline: as §1
# [3] = target: Fuc(a1-2)Gal(b1-3)[Fuc(a1-4)]GlcNAc(b1-3)[Fuc(a1-3)[Gal(b1-4)]GlcNAc(b1-6)]Gal(b1-4)Glc
# Outline: as §1
# [4] = target: Fuc(a1-2)Gal(b1-4)GlcNAc(b1-2)Man
# Outline: as §1
# [5] = target: Fuc(a1-2)Gal(b1-4)GlcNAc(b1-2)Man(a1-3)[Fuc(a1-2)Gal(b1-4)GlcNAc(b1-2)Man(a1-6)]Man(b1-4)GlcNAc(b1-4)[Fuc(a1-6)]GlcNAc
# Outline: as §1
# [6] = target: Fuc(a1-2)Gal(b1-4)GlcNAc(b1-3)[Fuc(a1-2)Gal(b1-4)GlcNAc(b1-6)]GalNAc
# Outline: as §1
# [7] = target: Fuc(a1-2)Gal(b1-4)[Fuc(a1-3)]GlcNAc(b1-3)Gal(b1-4)[Fuc(a1-3)]GlcNAc
# Outline: as §1
# [8] = target: Fuc(a1-2)Gal6S(b1-3)GlcNAc6S
# Outline: as §1
# [9] = target: Fuc(a1-2)[GalNAc(a1-3)]Gal(b1-3)GlcNAc(b1-2)Man(a1-3)[Fuc(a1-2)[GalNAc(a1-3)]Gal(b1-3)GlcNAc(b1-2)Man(a1-6)]Man(b1-4)GlcNAc(b1-4)[Fuc(a1-6)]GlcNAc
# Outline: as §1
# [10] = target: Fuc(a1-2)[GalNAc(a1-3)]Gal(b1-3)GlcNAc(b1-3)GalNAc
# Outline: as §1
# [11] = target: Fuc(a1-2)[GalNAc(a1-3)]Gal(b1-4)GlcNAc(b1-2)Man(a1-3)[Fuc(a1-2)[GalNAc(a1-3)]Gal(b1-4)GlcNAc(b1-2)Man(a1-6)]Man(b1-4)GlcNAc(b1-4)[Fuc(a1-6)]GlcNAc
# Outline: as §1
# [12] = target: Fuc(a1-3)[Gal(b1-4)]GlcNAc(b1-2)Man(a1-3)[Fuc(a1-3)[Gal(b1-4)]GlcNAc(b1-2)Man(a1-6)]Man(b1-4)GlcNAc(b1-4)[Fuc(a1-6)]GlcNAc
# Outline: as §1
# [13] = target: Fuc(a1-3)[GalNAc3S(b1-4)]GlcNAc
# Outline: as §1
# [14] = target: Gal(a1-3)Gal(b1-3)[Fuc(a1-4)]GlcNAc(b1-2)Man(a1-3)[Gal(a1-3)Gal(b1-3)[Fuc(a1-4)]GlcNAc(b1-2)Man(a1-6)]Man(b1-4)GlcNAc(b1-4)GlcNAc
# Outline: as §1
# Gal(a1-3)Gal(b1-4)Glc = target: Gal(a1-3)Gal(b1-4)Glc
# Outline: as §1
# [15] = target: Gal(a1-3)Gal(b1-4)[Fuc(a1-3)]GlcNAc
# Outline: as §1
# Gal(a1-4)Gal(b1-4)GlcNAc = target: Gal(a1-4)Gal(b1-4)GlcNAc
# Outline: as §1
# Gal(b1-2)Gal = target: Gal(b1-2)Gal
# Outline: as §1
# [16] = target: Gal(b1-3)GalNAc(a1-3)[Fuc(a1-2)]Gal(b1-4)GlcNAc
# Outline: as §1
# [17] = target: Gal(b1-3)GlcNAc(a1-3)Gal(b1-4)GlcNAc
# Outline: as §1
# [18] = target: Gal(b1-3)GlcNAc(b1-3)Gal(b1-3)GlcNAc
# Outline: as §1
# [19] = target: Gal(b1-3)[Fuc(a1-4)]GlcNAc(b1-2)Man(a1-3)[Gal(b1-3)[Fuc(a1-4)]GlcNAc(b1-2)Man(a1-6)]Man(b1-4)GlcNAc(b1-4)[Fuc(a1-6)]GlcNAc
# Outline: as §1
# Gal(b1-4)GlcNAc(b1-2)Man = target: Gal(b1-4)GlcNAc(b1-2)Man
# Outline: as §1
# Gal3S6S(b1-4)GlcNAc = target: Gal3S6S(b1-4)GlcNAc
# Outline: as §1
# Gal6S(b1-4)Glc = target: Gal6S(b1-4)Glc
# Outline: as §1
# [20] = target: GlcNAc(a1-4)Gal(b1-4)GlcNAc(b1-3)Gal(b1-4)[Fuc(a1-3)]GlcNAc(b1-3)Gal(b1-4)[Fuc(a1-3)]GlcNAc
# Outline: as §1
# [21] = target: GlcNAc(b1-2)Man(a1-3)[GlcNAc(b1-4)][GlcNAc(b1-2)Man(a1-6)]Man(b1-4)GlcNAc(b1-4)GlcNAc
# Outline: as §1
# GlcNAc(b1-3)Gal = target: GlcNAc(b1-3)Gal
# Outline: as §1
# [22] = target: Kdn(a2-3)Gal(b1-4)[Fuc(a1-3)]GlcNAc
# Outline: as §1
# [23] = target: Man(a1-2)Man(a1-2)Man(a1-3)Man
# Outline: as §1
# [24] = target: Man(a1-2)Man(a1-6)[Man(a1-3)]Man(a1-6)[Man(a1-2)Man(a1-2)Man(a1-3)]Man
# Outline: as §1
# [25] = target: Man(a1-3)[Man(a1-6)]Man(a1-6)[Man(a1-3)]Man(b1-4)GlcNAc(b1-4)GlcNAc
# Outline: as §1
# [26] = target: Man(a1-3)[Man(a1-6)]Man(b1-4)GlcNAc(b1-4)[Fuc(a1-6)]GlcNAc
# Outline: as §1
# [27] = target: Neu5Ac(a2-3)Gal(b1-3)GlcNAc(b1-2)Man(a1-3)[GlcNAc(b1-4)][Neu5Ac(a2-3)Gal(b1-3)GlcNAc(b1-2)Man(a1-6)]Man(b1-4)GlcNAc(b1-4)GlcNAc
# Outline: as §1
# [28] = target: Neu5Ac(a2-3)Gal(b1-3)[Fuc(a1-4)]GlcNAc(b1-3)Gal(b1-3)[Fuc(a1-4)]GlcNAc
# Outline: as §1
# [29] = target: Neu5Ac(a2-3)Gal(b1-3)[Neu5Ac(a2-6)]GalNAc
# Outline: as §1
# [30] = target: Neu5Ac(a2-3)Gal(b1-4)GlcNAc(b1-3)Gal(b1-4)[Fuc(a1-3)]GlcNAc
# Outline: as §1
# [31] = target: Neu5Ac(a2-3)Gal(b1-4)[Fuc(a1-3)]GlcNAc6S
# Outline: as §1
# [32] = target: Neu5Ac(a2-6)Gal(b1-4)GlcNAc(b1-3)GalNAc
# Outline: as §1
# [33] = target: Neu5Ac(a2-6)GlcNAc(b1-4)GlcNAc
# Outline: as §1
# [34] = target: Neu5Gc(a2-3)Gal(b1-4)GlcNAc
# Outline: as §1
binder,measurement,setting,value
"StcE (Escherichia coli), O82882.2 (protein) ADNNSAIYFNTSQPINDLQGSLAAEVKFAQSQILPAHPKEGDSQPHLTSLRKSLLLVRPVKADDKTPVQVEARDDNNKILGTLTLYPPSSLPDTIYHLDGVPEGGIDFTPHNGTKKIINTVAEVNKLSDASGSSIHSHLTNNALVEIHTANGRWVRDIYLPQGPDLEGKMVRFVSSAGYSSTVFYGDRKVTLSVGNTLLFKYVNGQWFRSGELENNRITYAQHIWSAELPAHWIVPGLNLVIKQGNLSGRLNDIKIGAPGELLLHTIDIGMLTTPRDRFDFAKDKEAHREYFQTIPVSRMIVNNYAPLHLKEVMLPTGELLTDMDPGNGGWHSGTMRQRIGKELVSHGIDNANYGLNSTAGLGENSHPYVVAQLAAHNSRGNYANGIQVHGGSGGGGIVTLDSTLGNEFSHEVGHNYGLGHYVDGFKGSVHRSAENNNSTWGWDGDKKRFIPNFYPSQTNEKSCLNNQCQEPFDGHKFGFDAMAGGSPFSAANRFTMYTPNSSAIIQRFFENKAVFDSRSSTGFSKWNADTQEMEPYEHTIDRAEQITASVNELSESKMAELMAEYAVVKVHMWNGNWTRNIYIPTASADNRGSILTINHEAGYNSYLFINGDEKVVSQGYKKSFVSDGQFWKERDVVDTREARKPEQFGVPVTTLVGYYDPEGTLSSYIYPAMYGAYGFTYSDDSQNLSDNDCQLQVDTKEGQLRFRLANHRANNTVMNKFHINVPTESQPTQATLVCNNKILDTKSLTPAPEGLTYTVNGQALPAKENEGCIVSVNSGKRYCLPVGQRSGYSLPDWIVGQEVYVDSGAKAKVLLSDWDNLSYNRIGEFVGNVNPADMKKVKAWNGQYLDFSKPRSMRVVYK",glycan array binding signal (z-score),[1],-0.142
same,glycan array binding signal (z-score),[2],-0.144
same,glycan array binding signal (z-score),[3],-0.147
same,glycan array binding signal (z-score),[4],-0.132
same,glycan array binding signal (z-score),[5],1.14
same,glycan array binding signal (z-score),[6],2.85
same,glycan array binding signal (z-score),[7],-0.122
same,glycan array binding signal (z-score),[8],5.23
same,glycan array binding signal (z-score),[9],0.015
same,glycan array binding signal (z-score),[10],-0.096
same,glycan array binding signal (z-score),[11],-0.164
same,glycan array binding signal (z-score),[12],-0.117
same,glycan array binding signal (z-score),[13],-0.164
same,glycan array binding signal (z-score),[14],4.13
same,glycan array binding signal (z-score),Gal(a1-3)Gal(b1-4)Glc,-0.25
same,glycan array binding signal (z-score),[15],0.116
same,glycan array binding signal (z-score),Gal(a1-4)Gal(b1-4)GlcNAc,-0.215
same,glycan array binding signal (z-score),Gal(b1-2)Gal,0.601
same,glycan array binding signal (z-score),[16],-0.17
same,glycan array binding signal (z-score),[17],-0.109
same,glycan array binding signal (z-score),[18],-0.142
same,glycan array binding signal (z-score),[19],4.66
same,glycan array binding signal (z-score),Gal(b1-4)GlcNAc(b1-2)Man,-0.167
same,glycan array binding signal (z-score),Gal3S6S(b1-4)GlcNAc,-0.175
same,glycan array binding signal (z-score),Gal6S(b1-4)Glc,0.013
same,glycan array binding signal (z-score),[20],3.96
same,glycan array binding signal (z-score),[21],-0.167
same,glycan array binding signal (z-score),GlcNAc(b1-3)Gal,0.13
same,glycan array binding signal (z-score),[22],-0.152
same,glycan array binding signal (z-score),[23],-0.442
same,glycan array binding signal (z-score),[24],-0.148
same,glycan array binding signal (z-score),[25],-0.198
same,glycan array binding signal (z-score),[26],-0.049
same,glycan array binding signal (z-score),[27],-0.142
same,glycan array binding signal (z-score),[28],4.08
same,glycan array binding signal (z-score),[29],8.93
same,glycan array binding signal (z-score),[30],-0.162
same,glycan array binding signal (z-score),[31],2.84
same,glycan array binding signal (z-score),[32],2.78
same,glycan array binding signal (z-score),[33],-0.156
same,glycan array binding signal (z-score),[34],-0.113

# Reference: the supplement of paper PMC8728848
